# Source: the supplement of paper PMC4022240
# ± gives the standard deviation.
# T1: HaloTag-ATRX ADD domain (163-292)
# T1 chain: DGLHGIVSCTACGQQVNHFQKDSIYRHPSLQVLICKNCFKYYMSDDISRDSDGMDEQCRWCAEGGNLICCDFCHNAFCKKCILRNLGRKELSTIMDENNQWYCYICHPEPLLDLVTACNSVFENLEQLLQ
# Molecular target: T1, HaloTag-ATRX ADD domain (163-292)
# Test: peptide microarray binding signal (635 nm), min-max normalized on array (fraction of array maximum); higher = stronger binding
# Settings: peptide region: Unmod H2B variant; binder concentration: 50 nM
# Procedure, shortened: (§1)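 An Axon GenePix 4000B scanned the arrays at 635 nm for signal and at 532 nm to catch misprints. Those arrays held histone 13-mer peptide–cellulose conjugates printed in triplicate on nitrocellulose with a Cy3 tracer, blocked overnight at 4°C and probed for 1 h at 4°C with biotin-labelled HaloTag reader fusions (10 nM to 1 μM) plus streptavidin-Alexa Fluor 647 or with rabbit histone antibodies (1:10,000 to 1:2,000) plus anti-rabbit Alexa 647. Each binding signal is a triplicate-spot mean intensity, scaled min-max within its library.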
row,Binder,peptide microarray binding signal
1,APKKGSKKAITKA [Unmod H2B variant A P K K G S K K A I T K A],0.00592 ± 0.00021
2,KTQKKEGKKRKRT [Unmod H2B variant K T Q K K E G K K R K R T],0.0089 ± 0.00018
3,YNKRSTITSREIQ [Unmod H2B variant Y N K R S T I T S R E I Q],0.00837 ± 0.00045
4,KRSRKESYSIYVY [Unmod H2B variant K R S R K E S Y S I Y V Y],0.00561 ± 0.00019
5,NSFVTDIFERIAS [Unmod H2B variant N S F V T D I F E R I A S],0.00646 ± 0.0003

# Same assay, conditions: peptide region: Unmod H2B variant; binder concentration: 500 nM
row,Binder,peptide microarray binding signal
1,APKKGSKKAITKA [Unmod H2B variant A P K K G S K K A I T K A],0.00971 ± 0.00064
2,KTQKKEGKKRKRT [Unmod H2B variant K T Q K K E G K K R K R T],0.0148 ± 0.0025
3,YNKRSTITSREIQ [Unmod H2B variant Y N K R S T I T S R E I Q],0.0253 ± 0.0034
4,KRSRKESYSIYVY [Unmod H2B variant K R S R K E S Y S I Y V Y],0.0029 ± 0.00042
5,NSFVTDIFERIAS [Unmod H2B variant N S F V T D I F E R I A S],0.0141 ± 0.00044

# Molecular target: HaloTag-ING2 PHD (mouse Ing2 200-280)
# Test: as above
# Settings: peptide region: Unmod H2B variant; binder concentration: 10 nM
# Procedure, shortened: as §1
row,Binder,peptide microarray binding signal
1,APKKGSKKAITKA [Unmod H2B variant A P K K G S K K A I T K A],0.00239 ± 4.7e-05
2,KTQKKEGKKRKRT [Unmod H2B variant K T Q K K E G K K R K R T],0.003163 ± 1.7e-05
3,YNKRSTITSREIQ [Unmod H2B variant Y N K R S T I T S R E I Q],0.0181 ± 0.00093
4,KRSRKESYSIYVY [Unmod H2B variant K R S R K E S Y S I Y V Y],0.00179 ± 4.2e-05
5,NSFVTDIFERIAS [Unmod H2B variant N S F V T D I F E R I A S],0.00483 ± 0.00011

# Same assay, conditions: peptide region: Unmod H2B variant; binder concentration: 100 nM
row,Binder,peptide microarray binding signal
1,APKKGSKKAITKA [Unmod H2B variant A P K K G S K K A I T K A],0.00248 ± 6.3e-05
2,KTQKKEGKKRKRT [Unmod H2B variant K T Q K K E G K K R K R T],0.00857 ± 0.0013
3,YNKRSTITSREIQ [Unmod H2B variant Y N K R S T I T S R E I Q],0.0337 ± 0.0033
4,KRSRKESYSIYVY [Unmod H2B variant K R S R K E S Y S I Y V Y],0.000496 ± 9.7e-06
5,NSFVTDIFERIAS [Unmod H2B variant N S F V T D I F E R I A S],0.00815 ± 0.00095

# Molecular target: anti-H3K4me3 antibody ab8580
# Test: as above
# Settings: peptide region: Unmod H2B variant; binder concentration: 1:2,000 dilution
# Procedure, shortened: as §1
row,Binder,peptide microarray binding signal
1,APKKGSKKAITKA [Unmod H2B variant A P K K G S K K A I T K A],0.000264 ± 2.8e-06
2,KTQKKEGKKRKRT [Unmod H2B variant K T Q K K E G K K R K R T],0.00068 ± 1.9e-05
3,YNKRSTITSREIQ [Unmod H2B variant Y N K R S T I T S R E I Q],0.00293 ± 0.00014
4,KRSRKESYSIYVY [Unmod H2B variant K R S R K E S Y S I Y V Y],0.00051 ± 7.5e-05
5,NSFVTDIFERIAS [Unmod H2B variant N S F V T D I F E R I A S],0.00238 ± 0.00045

# Same assay, conditions: peptide region: Unmod H2B variant; binder concentration: 1:10,000 dilution
row,Binder,peptide microarray binding signal
1,APKKGSKKAITKA [Unmod H2B variant A P K K G S K K A I T K A],0.00114 ± 3e-05
2,KTQKKEGKKRKRT [Unmod H2B variant K T Q K K E G K K R K R T],0.0012 ± 1.2e-05
3,YNKRSTITSREIQ [Unmod H2B variant Y N K R S T I T S R E I Q],0.00382 ± 0.00016
4,KRSRKESYSIYVY [Unmod H2B variant K R S R K E S Y S I Y V Y],0.000685 ± 1.5e-05
5,NSFVTDIFERIAS [Unmod H2B variant N S F V T D I F E R I A S],0.00308 ± 0.00038

# Molecular target: anti-H3K9me3 antibody ab8898
# Test: as above
# Settings: peptide region: Unmod H2B variant; binder concentration: 1:2,000 dilution
# Procedure, shortened: as §1
row,Binder,peptide microarray binding signal
1,APKKGSKKAITKA [Unmod H2B variant A P K K G S K K A I T K A],0.000302 ± 3.1e-06
2,KTQKKEGKKRKRT [Unmod H2B variant K T Q K K E G K K R K R T],0.000287 ± 5.9e-06
3,YNKRSTITSREIQ [Unmod H2B variant Y N K R S T I T S R E I Q],0.000936 ± 1.5e-05
4,KRSRKESYSIYVY [Unmod H2B variant K R S R K E S Y S I Y V Y],0.000227 ± 4.1e-06
5,NSFVTDIFERIAS [Unmod H2B variant N S F V T D I F E R I A S],0.000936 ± 2e-05

# Same assay, conditions: peptide region: Unmod H2B variant; binder concentration: 1:10,000 dilution
row,Binder,peptide microarray binding signal
1,APKKGSKKAITKA [Unmod H2B variant A P K K G S K K A I T K A],0.000634 ± 1.2e-05
2,KTQKKEGKKRKRT [Unmod H2B variant K T Q K K E G K K R K R T],0.000865 ± 9e-06
3,YNKRSTITSREIQ [Unmod H2B variant Y N K R S T I T S R E I Q],0.00213 ± 7.9e-05
4,KRSRKESYSIYVY [Unmod H2B variant K R S R K E S Y S I Y V Y],0.000634 ± 1.2e-05
5,NSFVTDIFERIAS [Unmod H2B variant N S F V T D I F E R I A S],0.00208 ± 9.6e-05
